CtBP-E1A inh: CtBP/E1A binding inhibition | AlphaScreen GST-E1A/His-CtBP binding, 1536-well; stronger effect = lower value | activity change, % (no concentration beside the values) | 340,000 compounds, 0.49% hits
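Protein mix (5X: 125 nM each GST-E1A, His-CtBP) was incubated with pinned compound 2 h at 37 deg C in dark, in 50 mM Tris pH 8.0 buffer with 300 mM NaCl. Glutathione donor and nickel acceptor beads followed; AlphaScreen signal read after 1 h.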
KCNH2 3.1 block: KCNH2 3.1 (human) potassium channel inhibition; 340,000 compounds, 0.95% hits; activity change, % (tested at about 1.8 µM); U2OS KCNH2 3.1, thallium flux FluxOr; stronger effect = lower value;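 active = maximum activity change below -70%; inconclusive = maximum activity change from -70% to -50%; inactive = maximum activity change above -50%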;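 note: thallium influx rate constant from kinetic fluorescence after stimulation buffer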
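Virally transduced U2OS (3.1 isoform, 4 h infection in dark at RT) → overnight 37 C → FluxOr + Red40 in HBSS/HEPES, 45 min → stimulation buffer, 2 min kinetic read → rate constant vs DMSO controls.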
JMJD2E inh: blocks human JMJD2E demethylase activity. B2RXH2. JMJD2E catalytic domain, FDH-coupled NADH fluorescence (FDH is formaldehyde dehydrogenase). 230,000 compounds, 1.6% hits. Potency, µM (highest dose often 57.1 µM), usual class: inhibitors. AID 2147; active = well fitted inhibition curve with a large enough effect, not every such curve was filed as active; inconclusive = small, poorly fitted or top-dose-only effect, or another doubt; inactive = no such curve, though single readings can be large or run the other way; note: nearly all actives have a fitted effect of over 50% in size
Six1-Eya2 blk: Six1/Eya2 interaction inhibition | Q15475+O00167 | AlphaScreen GST-Six1/His-Eya2 binding, biochemical; stronger effect = lower value | activity change, % (no concentration beside the values) | 360,000 compounds, 0.56% hits
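GST-Six1 + His-Eya2 (5X stock: 250/500 nM); Tris pH 8.0, 300 mM NaCl, 0.05% BSA, 0.02% Tween 20; GSH donor/Ni acceptor beads; 1 h 37 °C dark; AlphaScreen readout.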
KCNH2 WT inh: KCNH2 (human, wildtype) channel inhibition; 340,000 compounds, 0.37% hits; activity change, % at 1.84 µM; U2OS, BacMam KCNH2, thallium flux FluxOr; stronger effect = lower value;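 active = maximum activity change below -70%; inconclusive = maximum activity change between -70% and -50%; inactive = maximum activity change above -50%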
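U2OS cells were transduced with wild-type KCNH2 virus (2.03 x 10^8 / mL) for 4 h at room temperature, then cultured overnight at 37 C. Thallium flux was read with FluxOr dye. Rate constants were normalized to DMSO controls.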
Large screens that a line does not name were inactive. A selection: hits, their analogues and other compounds. The true share with any hit is near 2%. Cut-off read from the data, not from the text of the source, unless noted: active = activity change below about -65%; inconclusive = mostly about -30% to -63%; inactive = weaker than that.

COc1ccccc1/C=C/C=N/n1c(-c2ccccn2)n[nH]c1=S	JMJD2E inh inconclusive, Six1-Eya2 blk -67.5 (no result: CtBP-E1A inh)
COc1cc(C)ccc1OCc1cc(C(=O)NC2CCOCC2)no1	none (no result: JMJD2E inh)
Cn1c(CN2CCCCC2)nc2cc(NS(=O)(=O)c3ccc(F)cc3)ccc21	none
COc1cc(C(=O)N/N=C/c2ccc(OC)c(CN3CCN(c4ccc(F)cc4)CC3)c2)ccc1O	KCNH2 3.1 block -105, Six1-Eya2 blk inconclusive (no result: CtBP-E1A inh, KCNH2 WT inh)
CCN1CCN(C(=O)/C(=C/c2cccs2)NC(=O)c2ccc(C)c(C)c2)CC1	KCNH2 WT inh -100.2 (no result: JMJD2E inh)
CN1CCN(CCOc2ccc(-c3ccccc3)cc2)CC1	none (no result: JMJD2E inh)
S=c1[nH]nc(-c2n[nH]c3c2CCC3)n1/N=C/C=C/c1ccco1	JMJD2E inh 28µM (no result: CtBP-E1A inh)
CCOc1cc(S(=O)(=O)N2CCN(c3ccc(F)cc3)CC2)c(OCC)cc1-n1cnnn1	KCNH2 3.1 block -79, JMJD2E inh inconclusive, KCNH2 WT inh -76
CCOC(=O)N1CC(=O)Nc2ccc(Br)cc2C1c1ccccc1 (stereo not given)	none
CC(=O)C1=C(C)OC(N)=C(C#N)C1c1cc2cccc(C)c2nc1Cl (stereo not given)	JMJD2E inh inconclusive
Cc1ccc(CNC(=O)Cn2ccc(NC(=O)OCc3ccccc3)nc2=O)o1	none (no result: JMJD2E inh)
O=c1[nH]c2sc3c(c2c2nncn12)CCCC3	CtBP-E1A inh -83, JMJD2E inh inconclusive, Six1-Eya2 blk -79
O=C(NCCCN1CCN(Cc2ccccc2Cl)CC1)Nc1ccccc1	none (no result: KCNH2 3.1 block)
Cc1ccc(CS(=O)(=O)CCC(=O)NCc2ccccc2Cl)cc1	KCNH2 3.1 block -72.6 (no result: JMJD2E inh)
O=C(Cc1cccs1)N/N=C/C(Br)=C/c1ccccc1	CtBP-E1A inh inconclusive
COc1cc(N/N=C/c2ccccc2O)ncn1	CtBP-E1A inh -96, JMJD2E inh 25µM, Six1-Eya2 blk -88
O=[N+]([O-])c1ccc(/C=N/N2CCN(Cc3ccccc3)CC2)cc1	CtBP-E1A inh inconclusive, KCNH2 3.1 block -80, Six1-Eya2 blk inconclusive (no result: JMJD2E inh)
Cc1ccccc1-n1sc2cc(F)ccc2c1=O	JMJD2E inh 11.2µM
Cc1ccccc1-c1nc(CN2CCC(C(=O)NCCC3=CCCCC3)CC2)c(C)o1	KCNH2 3.1 block -71, KCNH2 WT inh -78
O=C(NCCN1CCOCC1)c1ccccc1N1C(=O)[C@@H]2Cc3c([nH]c4ccccc34)C(c3ccccc3)N2C1=O (stereo not given in full)	none (no result: JMJD2E inh)
O=[N+]([O-])c1ccc(N/N=C/c2c[nH]c3ccccc23)cc1	none
COc1ccc(CCNS(=O)(=O)CC23CCC(CC2=O)C3(C)C)cc1OC (stereo not given)	none (no result: CtBP-E1A inh, JMJD2E inh)
O=C(N/N=C/c1cccc(O)c1)c1cc(C2CC2)nc2ccccc12	none (no result: JMJD2E inh)
CN1/C(=C\C(=S)NC(=O)c2cccc(Br)c2)C(C)(C)c2ccccc21	CtBP-E1A inh -69.8, Six1-Eya2 blk -72.7
O=C(Cn1cnc([N+](=O)[O-])c1)Nc1ccccc1C(F)(F)F	KCNH2 WT inh -74 (no result: JMJD2E inh)
c1ccc(CCCCN2C(Nc3ccccc3)=NC[C@@H]2Cc2ccccc2)cc1	KCNH2 3.1 block -104 (no result: JMJD2E inh)
CCOC(=O)N1CCN(S(=O)(=O)c2ccc3c(c2)NC(=O)CO3)CC1	none (no result: JMJD2E inh)
Cc1cc(N/N=C/c2ccc(O)cc2O)nc(N2CCOCC2)n1	CtBP-E1A inh inconclusive, Six1-Eya2 blk inconclusive
N#C/C(=C\c1ccc(O)c(O)c1)C(=O)c1ccc(O)c(O)c1	JMJD2E inh 2.5µM
O=C(CCCc1ccccc1)Nc1ccnn1C1CCN(Cc2ccc(Cl)cc2)CC1	KCNH2 3.1 block -103 (no result: CtBP-E1A inh, JMJD2E inh)
COc1cc(/C=C(\C#N)C(=O)NCC2CCCO2)ccc1O (stereo not given)	none
CNc1ccccc1	none (no result: JMJD2E inh)
N#Cc1c(N)nc(SC2CCCCC2=O)c(C#N)c1-c1ccco1 (stereo not given)	CtBP-E1A inh inconclusive, Six1-Eya2 blk -66 (no result: JMJD2E inh)
O=C(CN1CCN(c2ccc(O)cc2)CC1)Nc1cc([N+](=O)[O-])ccc1Cl	JMJD2E inh 14µM
CC(=O)N1CCc2cc(S(=O)(=O)CCC(=O)N3CCN(c4ccccn4)CC3)ccc21	none
